Test results reported in PubChem BioAssay.
Entries with a potency or affinity are not part of this list. Inconclusive results are not listed. Active and inactive are the calls of the source. Unless noted, no rule for the calls is given here.

Tests used:
[1] = RMG-1 ovarian cancer cell viability loss – cherry-pick, dose response (AID 687029;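 active = signal drop whose fitted half-maximal concentration is at most twice the top valid dose, in every test run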;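 also: cells exposed to compound for 96 hours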)
[2] = IOSE-T80 viability loss, PAX8-independent line – cell-based, cherry-pick, selectivity assay for PAX8 inhibitor project, dose response (AID 687032;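 active = fitted half-maximal concentration for viability loss no higher than twice the top valid dose, in every repeat run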;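 also: cells exposed to compound for 96 h before reading; 0% = neutral control wells and -100% = 2 µM mitoxantrone kill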)
[3] = general cell-killing toxicity readout – plate reader, dry powder samples, cytotoxicity control for PAX8 inhibitor project, dose response (AID 743021)
[4] = IGROV1 cell killing – plate reader, dry powder samples, PAX8 inhibitor project, dose response (AID 743043);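 also: more negative means fewer viable cells or more cytotoxicity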
[5] = toxicity toward immortalized ovarian surface epithelium – cell-based, plate reader, dry powder samples, cytotoxicity control for PAX8 inhibitor project, dose response (AID 743045);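 also: 0% = neutral control median and -100% = positive control median; more negative values mean more cell killing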
[6] = A2780 cell killing – plate reader, dry powder samples, cytotoxicity control, dose response (AID 743046);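 also: 0% = neutral control wells and -100% = cytotoxic reference compound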
[7] = OVCAR8 cell viability loss – plate reader, dry powder samples, PAX8 project, dose response (AID 743197)
[8] = OVCAR-3 cell viability loss – plate reader, dry powder samples, PAX8 inhibitor project, dose response (AID 743044); conditions: max activity: at 35 µM, hits give low values unless noted
[9] = toxicity toward HepG2 liver cells – cell-based, plate reader, cherry-pick, antagonist series, cytotoxicity control, dose response (AID 743416);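 also: 0% = neutral control wells and -100% = positive control wells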
[10] = A549 cell cytotoxicity, dose response, cytotoxicity control, plate reader, cherry-pick, antagonist series (AID 743412);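 also: 0% = neutral control wells and -100% = positive control wells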
[11] = molecular target: Melanocortin receptor 4 (Homo sapiens) (UniProt P32245); assay: blockade of melanocortin 4 receptor signaling – cell-based, plate reader, cherry pick, counter-screen for LGR2 antagonist project, dose response (AID 743444)

C[C@@H]1CN([C@H](C)CO)S(=O)(=O)c2ccc(C#Cc3ccncc3)cc2O[C@H]1CN(C)C(=O)C1CCCCC1
inactive: outcome [1] | outcome [2] | outcome [3] | outcome [4] | outcome [5] | outcome [6] | outcome [7]

C[C@@H]1CN([C@H](C)CO)C(=O)c2cc(NS(=O)(=O)c3ccc(Cl)cc3)ccc2O[C@@H](C)CCCCO[C@H]1CN(C)S(=O)(=O)c1ccc(Cl)cc1
inactive: outcome [1] | outcome [2] | outcome [3] | outcome [5]

C[C@H](CO)N1C[C@H](C)[C@@H](CN(C)Cc2ccc(C(F)(F)F)cc2)OCCCC[C@H](C)Oc2ccc(NS(=O)(=O)c3ccc(Cl)cc3)cc2C1=O
inactive: outcome [1] | outcome [2] | outcome [3] | outcome [5]

NC(=NCCCCCCN=C(N)/N=C(\N)Nc1ccc(Cl)cc1)/N=C(\N)Nc1ccc(Cl)cc1
inactive: outcome [1] | outcome [2] | outcome [3] | outcome [5]

COc1cccc(-c2ccc3c(c2)[C@H]2[C@H](CCN2C(=O)c2ccccc2F)[C@H](CO)N3C)c1
inactive: outcome [1] | outcome [2] | outcome [3] | outcome [5] | outcome [6]

C[C@@H]1CCCCO[C@H](CN(C)Cc2ccc(C(F)(F)F)cc2)[C@H](C)CN([C@H](C)CO)C(=O)c2cc(NS(=O)(=O)c3ccc(Cl)cc3)ccc2O1
inactive: outcome [1] | outcome [2] | outcome [3] | outcome [5]

C[C@@H]1CCCCO[C@@H](CN(C)C(=O)Nc2ccc(C(F)(F)F)cc2)[C@H](C)CN([C@H](C)CO)C(=O)c2cc(NS(=O)(=O)c3cccs3)ccc2O1
inactive: outcome [1] | outcome [2] | outcome [3] | outcome [5]

O=C(C[C@@H]1CC[C@@H]2[C@H](COC[C@@H](O)CN2C(=O)Nc2ccc(C(F)(F)F)cc2)O1)NC1Cc2ccccc2C1
inactive: outcome [1] | outcome [2] | outcome [3] | max activity [8] -24.5% | outcome [5] | outcome [6] | outcome [7]

C[C@@H]1CN([C@H](C)CO)C(=O)c2cc(NS(=O)(=O)c3cccs3)ccc2O[C@@H](C)CCCCO[C@@H]1CN(C)Cc1ccc(Cl)c(Cl)c1
inactive: outcome [1] | outcome [2] | outcome [3] | outcome [5]

C[C@@H]1CN([C@@H](C)CO)C(=O)Cc2cc(N(C)C)ccc2O[C@H]1CN(C)Cc1ccc(C(=O)Nc2ccccc2N)cc1
inactive: outcome [1] | outcome [2] | outcome [3] | outcome [5] | outcome [6]

CC(C)CC#Cc1ccc2c(c1)O[C@@H](CN(C)S(=O)(=O)c1ccc(F)cc1)[C@@H](C)CN([C@@H](C)CO)S2(=O)=O
inactive: outcome [1] | outcome [2] | outcome [3] | outcome [5] | outcome [6]

Cc1ccc(-c2ccc([C@H]3[C@H](CO)N4CCCCN(S(=O)(=O)c5cccc(C)c5)C[C@@H]34)cc2)cc1
inactive: outcome [1] | outcome [2] | outcome [3] | outcome [5] | outcome [6]

O=C(Nc1ccccc1)N1C[C@@H]2N[C@H](C1)[C@@H]2c1ccc(/C=C/c2ccccc2)cc1
inactive: outcome [1] | outcome [2] | outcome [3] | outcome [4] | outcome [5] | outcome [7]

C[C@@H]1CCCCO[C@@H](CN(C)S(=O)(=O)c2ccc(Cl)cc2)[C@H](C)CN([C@H](C)CO)C(=O)c2cc(NS(=O)(=O)c3ccc(Cl)cc3)ccc2O1
inactive: outcome [1] | outcome [2] | outcome [3] | outcome [5]

COc1ccc(S(=O)(=O)N(C)C[C@H]2Oc3cc(C#CC4CCCC4)ccc3S(=O)(=O)N([C@@H](C)CO)C[C@@H]2C)cc1
inactive: outcome [1] | outcome [2] | outcome [3] | outcome [5]

C[C@H](CO)N1C[C@H](C)[C@@H](CN(C)S(=O)(=O)c2ccccc2)OCCCC[C@H](C)Oc2ccc(NS(=O)(=O)c3ccc(Cl)cc3)cc2C1=O
inactive: outcome [1] | outcome [2] | outcome [3] | outcome [4] | outcome [5] | outcome [7]

COc1ccc(S(=O)(=O)Nc2ccc3c(c2)C(=O)N([C@H](C)CO)C[C@@H](C)[C@@H](CN(C)Cc2ccc(C(F)(F)F)cc2)OCCCC[C@H](C)O3)cc1
inactive: outcome [1] | outcome [2] | outcome [3] | outcome [4] | outcome [5] | outcome [6] | outcome [7]

C[C@@H]1CCCCO[C@H](CN(C)Cc2ccc(Cl)c(Cl)c2)[C@H](C)CN([C@@H](C)CO)C(=O)c2cc(NS(=O)(=O)c3ccc(Cl)cc3)ccc2O1
inactive: outcome [1] | outcome [2] | outcome [3] | outcome [5] | outcome [6]

COc1ccc(S(=O)(=O)Nc2ccc3c(c2)C(=O)N([C@@H](C)CO)C[C@H](C)[C@@H](CN(C)C(=O)Nc2ccc(C(F)(F)F)cc2)OCCCC[C@@H](C)O3)cc1
inactive: outcome [1] | outcome [2] | outcome [3] | outcome [5]

C[C@H]1CCCCO[C@H](CN(C)C(=O)c2ccccc2)[C@@H](C)CN([C@@H](C)CO)C(=O)c2cc(NC(=O)Nc3ccc(C(F)(F)F)cc3)ccc2O1
inactive: outcome [1] | outcome [2] | outcome [3] | outcome [5] | outcome [6]

Cc1ccc(S(=O)(=O)N(C)C[C@H]2OCCCC[C@H](C)Oc3ccc(NS(=O)(=O)c4ccc(Cl)cc4)cc3C(=O)N([C@H](C)CO)C[C@@H]2C)cc1
inactive: outcome [1] | outcome [2] | outcome [3] | outcome [5] | outcome [6]

N#Cc1ccc(-c2ccc(C3[C@@H]4CN(C(=O)c5ccc6c(c5)OCO6)C[C@H]3N4)cc2)cc1 (stereo not given in full)
inactive: outcome [1] | outcome [2] | outcome [3] | outcome [4] | outcome [5] | outcome [6] | outcome [7]

C[C@@H]1CN([C@H](C)CO)C(=O)c2cc(NC(=O)Nc3ccc(F)cc3)ccc2O[C@@H](C)CCCCO[C@H]1CN(C)S(=O)(=O)c1ccccc1
inactive: outcome [1] | outcome [2] | outcome [3] | outcome [4] | outcome [5] | outcome [6] | outcome [7]

Cc1noc(C)c1S(=O)(=O)Nc1ccc2c(c1)CC(=O)N([C@@H](C)CO)C[C@@H](C)[C@H](CN(C)Cc1ccc(Cl)c(Cl)c1)O2
inactive: outcome [1] | outcome [2] | outcome [3] | outcome [5] | outcome [6]

C[C@@H]1CN([C@H](C)CO)C(=O)c2cc(NS(=O)(=O)c3ccc(Cl)cc3)ccc2O[C@@H](C)CCCCO[C@@H]1CN(C)CC1CCCCC1
inactive: outcome [1] | outcome [2] | outcome [3] | outcome [5] | outcome [6]

NS(=O)(=O)c1ccc(CCN2C(=O)/C(=C\c3ccc(Cl)cc3)SC2=S)cc1
inactive: outcome [1] | outcome [2] | outcome [3] | outcome [6]

O=C(C[C@H]1C[C@@H]2c3cc(NS(=O)(=O)c4ccc(F)cc4)ccc3O[C@@H]2[C@@H](CO)O1)N1CCc2ccccc2C1
inactive: outcome [1] | outcome [2] | outcome [4] | outcome [5] | outcome [6]

Cn1nnnc1Sc1ncnc2scc(-c3cccc(Br)c3)c12
inactive: outcome [1] | outcome [2] | outcome [3] | outcome [9]

COc1ccccc1S(=O)(=O)N(C)C[C@H]1Oc2cc(C#CCC3CCCC3)ccc2S(=O)(=O)N([C@@H](C)CO)C[C@H]1C
inactive: outcome [1] | outcome [2] | outcome [4] | max activity [8] 9.23% [at 16 µM, hits give low values] | outcome [5] | outcome [6] | outcome [7]

CCCC#Cc1ccc([C@H]2[C@@H](C#N)N(C(=O)C3CCCCC3)[C@H]2CO)cc1
inactive: outcome [1] | outcome [2] | outcome [4] | outcome [5]

Cn1cnc(S(=O)(=O)N2C[C@@H]3N[C@H](C2)C3c2ccc(-c3ccccc3F)cc2)c1 (stereo not given in full)
inactive: outcome [1] | outcome [2] | outcome [3] | outcome [6]

C[C@H](CO)N1C[C@H](C)[C@H](CN(C)Cc2ccc(C(=O)Nc3ccccc3N)cc2)Oc2ccc(N(C)C)cc2C1=O
inactive: outcome [1] | outcome [2] | outcome [3] | outcome [6]

COc1cccc(-c2ccc(C3[C@@H]4CN(C(=O)C5CC5)C[C@H]3N4)cc2)c1 (stereo not given in full)
inactive: outcome [1] | outcome [2] | outcome [3] | outcome [5] | outcome [6] | outcome [10] | outcome [9] | outcome [11]

COc1ccc(S(=O)(=O)N(C)C[C@@H]2Oc3ccc(NC(=O)Nc4ccc(C(F)(F)F)cc4)cc3CC(=O)N([C@H](C)CO)C[C@@H]2C)cc1
inactive: outcome [1] | outcome [2] | outcome [3] | activity change, negative = cytotoxicity [6] -15.3% [at 8 µM]

C[C@@H]1CCCCO[C@@H](CN(C)S(=O)(=O)c2ccccc2)[C@H](C)CN([C@H](C)CO)C(=O)c2cc(NC(=O)Nc3ccc(C(F)(F)F)cc3)ccc2O1
inactive: outcome [1] | outcome [2] | outcome [5] | outcome [6] | outcome [7]

C[C@@H]1CN([C@@H](C)CO)S(=O)(=O)c2ccc(C#Cc3ccccc3F)cc2O[C@H]1CN(C)C(=O)Cc1ccccc1
inactive: outcome [1] | outcome [2] | outcome [4] | outcome [5] | outcome [6]

O=C(Nc1cccc(C(=O)O)c1)Nc1ccc2c(c1)OCO2
inactive: outcome [1] | outcome [2] | outcome [3] | outcome [10] | outcome [9]

COc1cccc(C#Cc2ccc([C@H]3[C@@H](CO)N(C(=O)C4CCCCC4)[C@H]3C#N)cc2)c1
inactive: outcome [1] | outcome [2] | outcome [4] | outcome [5] | outcome [7]

COc1ccc(NC(=O)N2CCCCN3[C@H](C2)[C@@H](c2ccc(C#Cc4ccccc4)cc2)[C@@H]3CO)cc1
inactive: outcome [1] | outcome [2] | outcome [4] | outcome [5] | outcome [6]

Nc1ccc(-c2nc3ccc(C(=O)O)cc3s2)cc1
inactive: outcome [1] | outcome [2] | outcome [10] | outcome [9]

C[C@H](CO)N1C[C@H](C)[C@@H](CN(C)Cc2ccc(C(F)(F)F)cc2)Oc2ccc(NS(=O)(=O)c3ccc(Cl)cc3)cc2CC1=O
inactive: outcome [1] | outcome [2] | outcome [5] | outcome [6]
